In PubChem BioAssay (NCI):
About 83,000 compounds went through this panel and 20% of them were active in at least one assay; those are over-represented in the sample as a whole.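 Cell lines were cultured in 96-well plates, exposed to a single compound concentration, and assessed for percent growth 48 hours later.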 A number with no mark means an inactive call. Active and inactive are the calls of the source. How the source made its calls: active means growth percent below 10; inactive means the rest.

How the values were obtained:
Assay in all cases: NCI-60 one-dose screen, 48 h (100 = growth as untreated, 0 = no growth, -100 = all killed)
[1] = system: NCI-H226 lung; settings: 10 µM
[2] = system: NCI-H322M lung; settings: 10 µM unless noted
[3] = system: HOP-62 NSCLC; settings: 10 µM unless noted
[4] = system: NCI-H460 lung; settings: 10 µM unless noted
[5] = system: HOP-92 NSCLC; settings: 10 µM unless noted
[6] = system: NCI-H522 lung; settings: 10 µM
[7] = system: A549/ATCC NSCLC; settings: 10 µM unless noted
[8] = system: 786-0 renal; settings: 10 µM unless noted
[9] = system: DU-145 prostate; settings: 10 µM unless noted
[10] = system: K-562 leukemia; settings: 10 µM unless noted
[11] = system: MALME-3M melanoma; settings: 10 µM unless noted
[12] = system: MDA-MB-231 breast; settings: 10 µM unless noted
[13] = system: RXF 393 renal; settings: 10 µM unless noted
[14] = system: SF-268 CNS; settings: 10 µM unless noted
[15] = system: SF-295 CNS; settings: 10 µM unless noted
[16] = system: SF-539 CNS; settings: 10 µM unless noted
[17] = system: UACC-257 melanoma; settings: 10 µM unless noted
[18] = system: M14 melanoma; settings: 10 µM unless noted
[19] = system: COLO 205 colon; settings: 10 µM unless noted

Structure (SMILES) | growth [1] | growth [2] | growth [3] | growth [4] | growth [5] | growth [6] | growth [7] | growth [8] | growth [9] | growth [10] | growth [11] | growth [12] | growth [13] | growth [14] | growth [15] | growth [16] | growth [17] | growth [18] | growth [19]
O=C(COc1ccc(/C=C2\CSc3ccccc3C2=O)cc1)c1ccc(Cl)cc1 | 97.9% | 111% | 94.4% | 115% | 122% | 99.4% | 101% | 105% | 113% | 99.2% | 98.7% | 97% | 90.4% | 104% | 125% | 106% | 121% | 101% | 
Cc1ccc2c(c1)c(Sc1ccc(C(=O)NO)cc1)c1n2CN(C)CC1 | -0.932% (active) | 31.1% | 33.7% | 7.16% (active) | 27.9% |  | 1.5% (active) | 37.7% | 11.7% | 11.5% | 26.6% | -32.2% (active) | 33% | 1.67% (active) | 11.8% | -35.1% (active) |  | 26% | 14.1%
COc1cc(C2=NN(c3ccc(S(N)(=O)=O)cc3)C(c3ccc(Cl)cc3)C2)cc(OC)c1OC (stereo not given) | 55.6% | 66.9% | 60.6% | 25.8% | 23.3% | 44.9% | 26.2% | 66.5% | 65.9% | 18.7% | 85.7% | 43.7% | 34.8% | 48.2% | 25% | 69.1% | 57.5% | 45.7% | 
C=CC(=O)N1CC2(CC(n3nc(-c4ccc(Oc5ccccc5)cc4)c4c(N)ncnc43)C2)C1 | 15.8% | 31.1% | 35.7% | 40.5% | 20% |  | 39.2% | 35.5% | 11% | 17.7% | 12.7% | 3.31% (active) | -19.4% (active) | 10.9% | 70.4% | 10.1% | 5.54% (active) | 14.8% | 
NC1=NC(c2ccccc2OS(=O)(=O)c2ccc(Br)cc2)n2c(nc3ccccc32)N1 (stereo not given) | 102% | 101% | 75.2% | 97.6% | -1.3% (active) | 82% | 95.9% |  | 109% | 74.4% | 104% | 80.1% | 109% | 95.1% | 99.1% | 96% | 96.8% |  | 91.8%
COc1cccc(C2C3=C(COC3=O)N(CCO)c3cc4c(cc32)CCC4)c1 (stereo not given) | 13.4% | 30.3% | 19.2% | 1.42% (active) | 48.2% | -50.4% (active) | 12.1% | 0.563% (active) | -26.5% (active) | 15.8% | 57.3% | -12% (active) | -3.06% (active) | 22.6% | -27.5% (active) | -17.9% (active) | 31.5% | -13.7% (active) | 
NC(=O)c1cc(Cl)ccc1NC(=O)COc1ccccc1 | 90.5% | 46.7% | 46.7% | 29.6% |  | 44.2% | 52.8% | 60.1% | 60.4% | 18.1% |  | 77.4% | 55% | 66.2% |  | 18.2% | 84.4% | 28.2% | 25.4%
C=CC(=O)N1CC2(CCC(n3nc(-c4ccc(Oc5ccccc5)cc4)c4c(N)ncnc43)CC2)C1 | -77.7% (active) | 0.179% (active) | -2.62% (active) | -76.8% (active) | -66.4% (active) |  | -78.7% (active) | -87.7% (active) | -52.3% (active) | 3.48% (active) | -70.7% (active) | -31% (active) | -94.9% (active) | -81.1% (active) | -13.9% (active) | -94.4% (active) |  | -79.7% (active) | -11.6% (active)
NC(=O)c1cc(I)ccc1NC(=O)COc1ccccc1 | 64.2% | 48.3% | 21.7% | 6.3% (active) |  | 0.734% (active) | 18.3% | 33.7% | 25% | 8.23% (active) |  | 27.6% | 8.03% (active) | 46.4% | 12.6% | -33.6% (active) | 61.4% | 0.806% (active) | 12.2%
